# Source: PubChem BioAssay (several laboratories)
# A selection: hits, their analogues and other compounds. The true share with any hit is near 2.8%.
# Shn3 inh set2: inhibitors of Schnurri-3 3'UTR reporter in osteoblasts. Clone20 osteoblast Shn3 3'UTR firefly luciferase, 24 h. inhibition, % at 12.5 µM. 360,000 compounds, 0.52% hits;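 active = mean inhibition of at least 75% with every replicate also reaching 75%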;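 note: 0% = median of neutral control wells and 100% = pilot-screen positive control compound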
# CF NFkB inh: cystic fibrosis NF-kB activation inhibition; KKLEB NF-kB-GFP reporter, PAF-induced, GFP fluorescence overnight; inhibition, % at 5 µM; 360,000 compounds, 0.86% hits;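 active = at least 50% inhibition at 5 µM, scaled per plate between neutral and stimulator controls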;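 note: PAF is a Pseudomonas aeruginosa culture filtrate used as stimulus; plate controls were PAF-stimulated DMSO wells for no effect and unstimulated DMSO wells for full effect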
# KKLEB tox: CF airway cell cytotoxicity counter-screen. KKLEB CF airway cells viability, ATPlite luminescence, overnight; hits give low values; cells stimulated with P. aeruginosa culture filtrate. activity change (cytotoxicity), % at 5 µM. 360,000 compounds, 0.36% hits;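 active = corrected activity change at or below -50% at 5 µM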
# MITF TRPM1 inh: reduces MITF-dependent TRPM1 promoter luciferase signal; SK-MEL-5 TRPM1 promoter luciferase, 24 h; inhibition, % at 12.5 µM; 330,000 compounds, 0.83% hits; AID 488899;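 active = mean inhibition across replicates of 60% or more, whatever share of single replicates reaches that level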
# HIF-2a block: blocks HIF-2a reporter activity; 786-0 RCC cells HIF-2a reporter, luciferase luminescence, overnight; inhibition, % at 18.8 µM; 360,000 compounds, 0.72% hits;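 active = inhibition of the luminescence signal of 40% or more relative to plate controls, in a single-dose primary screen at 18.75 µM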
# Peg3 promoter: inhibitors of Peg3 promoter. 360,000 compounds, 1.7% hits. HeLa PEG-Prom luciferase reporter, luminescence, overnight. inhibition, % at 20 µM;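 active = inhibition of at least 50% at 20 µM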
# * hit, by the source's call; / = no result given; ! = not active in a repeat.
SMILES,Shn3 inh set2,CF NFkB inh,KKLEB tox,MITF TRPM1 inh,HIF-2a block,Peg3 promoter
CN(C)CCNC(=O)COc1ccc(C23CC4CC(CC(C4)C2)C3)cc1,-25.0,26.0,-31.5,69.5*,8.1,96.7*
COc1ccc(-c2cc(NC=O)c3ncc(-c4ccc(C(C)=O)cc4)n3c2)cn1,21.6,24.3,-32.3,/,10.3,56.8*
Cc1ccc(-c2cc(-c3ccccc3)c(C#N)c(Br)n2)cc1,8.5,3.7,-4.9,-0.2,11.4,6.2
CN1C(=O)CCC(CCC(=O)O)(c2ccccc2O)C1=O (stereo not given),7.1,1.9,-0.1,4.2,15.5,7.2
O=[N+]([O-])c1cccc(N=Nc2ccc(O)cc2O)c1,7.7,65.6*,-41.0,-3.5,-153.7,-58.8
C=C(C)COc1ccc(-c2[nH]ncc2-c2ccccc2)c(O)c1,28.9,6.0,-1.9,8.7,13.9,11.8
Cc1nc(N)nc(N)c1-c1ccc(Cl)c(Cl)c1,68.7,10.5,-9.7,37.7,21.7,23.5
NCc1csc(NC(=O)Nc2cccc(C(F)(F)F)c2)n1,6.9,31.0,-2.1,/,6.0,-2.2
Nc1nc(Cl)nc2c1ncn2[C@H]1C[C@H](O)[C@@H](CO)O1,87.8*,19.4,23.7,16.1,12.5,15.8
CCOC(=O)CSC1=NC(=O)/C(=C/c2ccc(Br)cc2)S1,-79.6,41.7,-16.3,53.5,-129.9,74.5*
O=C(CN1c2cccc3cccc(c23)S1(=O)=O)Nc1ccccc1Br,-1.7,-4.4,2.6,-1.5,-10.7,20.7
CCCCN(CC)c1nc(-c2ccncc2)nc2ccccc12,11.0,33.8,-14.5,-10.9,25.0,31.9
COc1cccc(CNc2ncnc3cc(OC)c(OC)cc23)c1,16.5,8.5,0.9,1.5,22.0,20.7
CCOC(=O)c1c(-n2cccc2)sc2c1CCCC2=O,-25.5,0.2,4.7,-2.6,23.4,51.4*
COc1ccc(Cc2c(-c3ccc(F)cc3)nc3cc(C)c(Br)c(C)n23)c(C)c1,/,/,/,/,-1.7,/
O=C(COC(=O)c1ccc(=O)[nH]c1)Nc1cccc(S(=O)(=O)N2CCOCC2)c1,2.3,-4.2,1.7,7.5,19.1,4.7
C[C@@H](NC(=O)c1[nH]cnc1C(=O)Nc1nccs1)c1ccccc1,-8.0,-10.6,-4.9,0.7,1.1,-0.8
COc1ccc(NC(=O)Cn2c(=O)n(-c3ccc(CC(=O)NCc4ccco4)cc3)c(=O)c3ccccc32)cc1,8.2,9.1,12.7,70.8*,7.0,16.3
COc1cc(-c2coc3c(C(=O)NCc4ccc(N(C)C)cc4)cccc23)ccc1O,19.0,-9.0,-33.8,/,-53.3,-26.9
Cc1cc(C)n(CCNC(=O)[C@H]2O[C@@H](n3ccc(=O)[nH]c3=O)[C@H](O)[C@@H]2O)n1,7.4,-22.7,-7.9,/,5.8,12.4
CC(=O)Nc1nc(C)c(-c2csc(Nc3ccccn3)n2)s1,-41.7,56.1*!,-20.9,-13.4,-210.4,-179.7
O=S(=O)(c1ccc(NC(=S)Nc2ccccc2)cc1)N1CCOCC1,25.1,1.9,-8.1,3.8,-9.2,12.5
COc1ccc(NS(=O)(=O)c2ccc(Cl)c(C(=O)O)c2)cc1S(=O)(=O)N1CCCCC1,4.3,-10.8,11.5,-1.0,15.9,-1.1
O=S1(=O)N[C@@H](c2ccccc2)COc2cc(Br)ccc21,10.9,-16.3,-6.4,/,8.9,-3.4
Cc1ccc2c(c1)sc(-c1ccc(N(C)C)cc1)[n+]2C,63.0,13.9,-15.9,62.0*,-85.3,-99.2
SMILES,Shn3 inh set2,CF NFkB inh,KKLEB tox,MITF TRPM1 inh,HIF-2a block,Peg3 promoter
CC(C)c1ccc(CNc2nc(NCC3CC3)nc3ccsc23)cc1,73.5,30.9,-33.5,/,12.3,53.9*
Cc1cccc(C(=O)NC2CCN(CC(=O)Nc3ccccc3Cl)CC2)c1,-3.6,-20.6,13.8,8.0,8.9,14.3
O=[N+]([O-])c1ccc(O)c(/C=N/Nc2nc3ccccc3[nH]2)c1,72.4,18.3,-3.0,35.0,-149.9,-40.2
CCOc1ccccc1N1C(=O)c2ccc(S(=O)(=O)c3ccc(C(=O)O)cc3)cc2C1=O,8.1,-4.6,1.4,0.3,25.0,3.9
c1ccc(CN2CCN(c3ncnc4c3[nH]c3ccccc34)CC2)cc1,84.8,-1.8,-1.4,49.1,24.0,55.8*
CCS(=O)(=O)c1ccc(N=Nc2ccc(O)c3ncccc23)c(OC)c1,95.3*,44.9,-26.9,65.7*,12.0,47.8
COC(=O)c1ccc2c(c1)C(NC(C)=O)CCc1cc(OC)c(OC)c(OC)c1-2 (stereo not given),12.3,58.7*,-13.1,34.8,23.3,-39.7
CC(=O)N1c2ccc(S(=O)(=O)NCC3CCC(C(=O)Nc4cc(C)ccn4)CC3)cc2CC1C (stereo not given),66.0,26.0,-2.9,22.5,9.8,87.7*
NS(=O)(=O)c1ccc(N/N=C/c2cn(-c3ccccc3)nc2-c2cccs2)c([N+](=O)[O-])c1,73.3,87.5*,-81.6*,-6.4,0.3,-0.7
Cc1nnc(Sc2cc(NCCCO)c([N+](=O)[O-])c3nonc23)s1,27.8,-7.2,6.2,75.0*,32.2,56.1*
COc1ccccc1NC(=S)NN=C(C)c1ccccn1,91.4*,2.3,9.7,54.0,-109.6,-33.2
CCCn1cc(CN2CCN(Cc3ccc(C)o3)C(CCO)C2)c(C)n1 (stereo not given),2.5,2.9,-10.8,21.0,11.4,7.6
CO[C@H]1/C=C/O[C@@]2(C)Oc3c(C)c(O)c4c(O)c(c(C=NN5CCN(C)CC5)c(O)c4c3C2=O)NC(=O)/C(C)=C\C=C\[C@H](C)[C@H](O)[C@@H](C)[C@@H](O)[C@@H](C)[C@H](OC(C)=O)[C@@H]1C,18.0,54.6*,-6.9,0.5,25.4,-11.0
Cc1ccc(-c2cc(C(=O)N/N=C/c3c(C)nn(-c4ccccc4)c3C)n[nH]2)s1,3.1,57.1*,-23.0,23.4,-11.2,3.5
CCCCN1C(=O)C(CC(=O)NCCCN(C)C)CC(C(=O)N2CCOCC2)=C1C (stereo not given),-12.8,-10.5,10.4,/,4.6,-8.5
CC(C)CCNc1nc(N)c([N+](=O)[O-])c(N2CCCCCC2)n1,86.8*,31.8,-10.2,13.3,6.0,20.2
COc1ccc(C(=O)c2coc(-c3ccccc3C(=O)O)c2C(=O)O)cc1,-8.1,-5.0,10.7,5.6,19.6,-0.3
COc1ccc(OC)c(NC(=O)CSc2ncnc3c2cnn3-c2ccccc2Cl)c1,89.3*,-15.5,3.1,29.2,26.5,13.1
CC(=O)NCCNC(=O)c1ccc(Cn2c(=O)[nH]c3ccsc3c2=O)cc1,28.3,-3.5,2.1,-12.7,-4.1,1.9
Cc1[nH]c2ccccc2c1C(=O)C(=O)NCCc1ccc(S(N)(=O)=O)cc1,-0.6,4.5,-0.7,-13.3,16.2,17.9
